# From PubChem BioAssay (NCI)
# Several values for one entry are separate records, joined by “and”; a condition that tells them apart may be missing. Equal entries are not always repeated. This is part of a sample that, as a whole, favours compounds with a hit. Of some 79,000 tested, about 15% had one in any assay. A structure can be active in one record and inactive in another. Activity calls are given as the source filed them. Cut-off read from the data, not from the text of the source: active = growth inhibition above about 70%; inactive = the rest.
# How the values were obtained:
# [1] = NCI Yeast Anticancer Drug Screen. Data for the rad50 strain (AID 155);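 note: 0% = growth of vehicle-only cultures of the same strain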; conditions: S. cerevisiae rad50 strain growth inhibition, stronger effect = higher value
# Method in brief: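 Vehicle-treated cultures provide the reference for the growth inhibition reported for compound-exposed, repair-deficient yeast.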
# [2] = NCI Yeast Anticancer Drug Screen. Data for the mec2-1 strain (AID 157); conditions: S. cerevisiae mec2-1 strain, stronger effect = higher value
# Method in brief: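 Growth inhibition is read against vehicle-treated controls after compound exposure of the mec2-1 yeast strain, which is defective in DNA damage repair or cell cycle control.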
# [3] = NCI Yeast Anticancer Drug Screen. Data for the sgs1 mgt1 strain (AID 161);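 note: 0% = growth of cultures given vehicle only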; conditions: S. cerevisiae sgs1 mgt1 strain, stronger effect = higher value
# Method in brief: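 Yeast cells carrying a defined DNA-repair defect were exposed to test compounds. Growth inhibition was measured relative to vehicle-treated controls.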
# [4] = NCI Yeast Anticancer Drug Screen. Data for the cln2 rad14 strain (AID 165);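 note: 0% = growth equal to vehicle treated cultures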; conditions: S. cerevisiae cln2 rad14 strain, stronger effect = higher value
# Method in brief: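 Growth inhibition, relative to vehicle-treated controls, is the read-out. The test organism is a yeast strain with defined genetic alterations, cln2 rad14.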
# [5] = NCI Yeast Anticancer Drug Screen. Data for the bub3 strain (AID 167); conditions: S. cerevisiae bub3 mutant strain, stronger effect = higher value
# Method in brief: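 Mutant yeast screening strain plus compound; vehicle-treated cultures serve as the 0% inhibition reference.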
# [6] = NCI Yeast Anticancer Drug Screen. Data for the mlh1 rad18 strain (AID 175); conditions: S. cerevisiae mlh1 rad18 strain growth inhibition, stronger effect = higher value
# Method in brief: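 Cells of a genetically altered yeast strain, deficient in DNA damage repair, were treated with compound. Their growth was then compared with that of vehicle-treated cultures to give inhibition.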
# [7] = at 5.0 µM (retest, dose inferred, filed as 0.5)
# [8] = at 50.0 µM (retest, dose inferred, filed as 5.0)
SMILES,"growth inhibition [1, 7]","growth inhibition [1, 8]",growth inhibition ([1]; at 50.0 µM),"growth inhibition [2, 7]","growth inhibition [2, 8]",growth inhibition ([2]; at 50.0 µM),"growth inhibition [3, 7]","growth inhibition [3, 8]",growth inhibition ([3]; at 50.0 µM),"growth inhibition [4, 7]","growth inhibition [4, 8]",growth inhibition ([4]; at 50.0 µM),"growth inhibition [5, 7]","growth inhibition [5, 8]",growth inhibition ([5]; at 50.0 µM),"growth inhibition [6, 7]","growth inhibition [6, 8]",growth inhibition ([6]; at 50.0 µM)
c1ccc2c(c1)[As]=c1ccccc1=[As]2 (stereo not drawn),65% (inactive),99% (active),89% (active),95% (active),99% (active),91.5% (active),58% (inactive),99% (active),92% (active),36% (inactive),99% (active),92.1% (active),91% (active),98% (active),90.2% (active),72% (active),99% (active),91.4% (active)
O=C(O)c1ccc(NP(=O)(O)Oc2ccccc2)cc1 (tested in a mixture with another compound),0% (inactive),8% (inactive),-2.15% (inactive),-1% (inactive),3% (inactive),3.45% (inactive),-20% (inactive),-8% (inactive),29.9% (inactive),-4% (inactive),-6% (inactive),-24.8% (inactive),-1% (inactive),-1% (inactive),-7.8% (inactive),11% (inactive),16% (inactive),15.2% (inactive)
ClC(C[n+]1ccccc1)c1ccccc1 (stereo not drawn),8% (inactive),22% (inactive),71% (active) and -9.25% (inactive),3% (inactive),16% (inactive),34.2% (inactive) and -1.25% (inactive),10% (inactive),35% (inactive),64.4% (inactive) and -1.8% (inactive),4% (inactive),3% (inactive),-2.5% (inactive) and 7.5% (inactive),1% (inactive),6% (inactive),26.4% (inactive) and 11.1% (inactive),10% (inactive),51% (inactive),60.6% (inactive) and 4.6% (inactive)
COC(=O)CCCCCCCCC[CH2][Hg][Cl],99% (active),99% (active),95% (active),100% (active),99% (active),97.5% (active),99% (active),99% (active),98% (active),99% (active),98% (active),97.3% (active),99% (active),99% (active),98.4% (active),100% (active),99% (active),98.4% (active)
C[CH2][Sn]1([CH2]C)[c]2ccccc2Oc2cccc[c]21,99% (active),98% (active),99% (active),99% (active),99% (active),99.4% (active),99% (active),99% (active),99.3% (active),97% (active),98% (active),98.8% (active),99% (active),99% (active),99.2% (active),99% (active),99% (active),99% (active)
Sc1ccc(Cl)cc1,3% (inactive),51% (inactive),9.5% (inactive) and 52.4% (inactive),2% (inactive),37% (inactive),10.7% (inactive) and 32.1% (inactive),5% (inactive),34% (inactive),13.4% (inactive) and 26.1% (inactive),,,,0% (inactive),59% (inactive),-33% (inactive) and 62.4% (inactive),,,
CCN(Cc1ccccc1)CC(O)c1ccc(Cl)c(Cl)c1 (stereo not drawn),-3% (inactive),99% (active),9.25% (inactive),-1% (inactive),99% (active),-12.7% (inactive),-2% (inactive),99% (active),20.1% (inactive),2% (inactive),99% (active),-23.4% (inactive),0% (inactive),98% (active),70.3% (active),-1% (inactive),99% (active),3.6% (inactive)
N#CC(Nc1c(N)nc(-c2ccccc2)nc1N)c1ccc(N(CCCl)CCCl)cc1 (stereo not drawn),4% (inactive),45% (inactive),57.5% (inactive),-18% (inactive),26% (inactive),66% (inactive),2% (inactive),43% (inactive),59.8% (inactive),-10% (inactive),9% (inactive),53.1% (inactive),-4% (inactive),-4% (inactive),0.75% (inactive),27% (inactive),90% (active),55.6% (inactive)
C[C@]12Cc3conc3C(O)=C1CC[C@@H]1C2CC[C@@]2(C)C1CC[C@@H]2O (stereo partly drawn),2% (inactive),5% (inactive),81.3% (active),0% (inactive),0% (inactive),63.5% (inactive),1% (inactive),35% (inactive),57.1% (inactive),1% (inactive),24% (inactive),55.2% (inactive),-49% (inactive),3% (inactive),71.2% (active),-1% (inactive),15% (inactive),78.2% (active)
O=C(COc1ccc(Cl)c(Cl)c1)N(Cc1ccccc1)Cc1ccc[n+](Cc2ccc(Cl)cc2S(=O)(=O)F)c1,8% (inactive),84% (active),54% (inactive),44% (inactive),42% (inactive),54.9% (inactive),2% (inactive),62% (inactive),-0.3% (inactive),10% (inactive),78% (active),50.4% (inactive),2% (inactive),82% (active),42.4% (inactive),6% (inactive),96% (active),60.1% (inactive)
CC[C@@]1(O)CC(OC2CC(N3CCOCC3)C(O)C(C)O2)c2c(O)c3c(c(O)c2[C@H]1O)C(=O)c1cccc(O)c1C3=O (stereo partly drawn),96% (active),98% (active),59.3% (inactive),36% (inactive),99% (active),51.2% (inactive),63% (inactive),99% (active),49.4% (inactive),31% (inactive),99% (active),97.3% (active),24% (inactive),99% (active),99% (active),52% (inactive),98% (active),51.1% (inactive)
CN(CCC(N)CC(=O)NC1C=CC(n2ccc(N)nc2=O)OC1C(=O)O)C(=N)N (stereo not drawn),48% (inactive),95% (active),91.8% (active),86% (active),98% (active),92.8% (active) and 93.4% (active),42% (inactive),90% (active),90.9% (active),88% (active),97% (active),90% (active) and 90.2% (active),68% (inactive),96% (active),91% (active) and 92% (active),72% (active),97% (active),90.6% (active) and 90.7% (active)
CC(=O)OCC12CCC(C)=CC1OC1C3(O)N=C(C)OC3C2(C)C12CO2 (stereo not drawn),35% (inactive),78% (active),32.2% (inactive),28% (inactive),55% (inactive),69% (inactive),46% (inactive),76% (active),41% (inactive),38% (inactive),64% (inactive),56.3% (inactive),18% (inactive),69% (inactive),41.9% (inactive),46% (inactive),75% (active),18.4% (inactive)
COc1cc(Br)cc(/C=C(\C)[N+](=O)[O-])c1O,11% (inactive),96% (active),99.5% (active),7% (inactive),95% (active),99.8% (active),18% (inactive),97% (active),99.8% (active),-5% (inactive),94% (active),99.5% (active),-1% (inactive),97% (active),99.7% (active),9% (inactive),97% (active),99.7% (active)
O=C(CCN1CC1)NCCc1ccccc1,-152% (inactive),90% (active),96.6% (active),-44% (inactive),48% (inactive),83.3% (active),-59% (inactive),84% (active),58% (inactive),-60% (inactive),73% (active),83.7% (active),-72% (inactive),87% (active),67.8% (inactive),-143% (inactive),90% (active),93.7% (active)
COc1cc(N(CCCl)CCCl)ccc1C=Nc1cccc(Cl)c1,5% (inactive),45% (inactive),84% (active),-6% (inactive),51% (inactive),62.6% (inactive),1% (inactive),7% (inactive),94% (active),0% (inactive),20% (inactive),81.6% (active),0% (inactive),14% (inactive),87% (active),17% (inactive),87% (active),94.2% (active)
C=C(C)C(=O)OC1CCC2(C)C(CCC3C2CCC2(C)C(c4ccc(=O)oc4)CC4OC432)C1 (stereo not drawn),7% (inactive),67% (inactive),71.9% (active),7% (inactive),48% (inactive),66.7% (inactive),-10% (inactive),57% (inactive),63.8% (inactive),26% (inactive),64% (inactive),60.2% (inactive),16% (inactive),80% (active),71.3% (active),21% (inactive),73% (active),63.9% (inactive)
CC1([CH2][Hg][I])CS(=O)(=O)CC(C)([CH2][Hg][I])O1 (stereo not drawn),99% (active),98% (active),95.7% (active),100% (active),99% (active),98% (active),100% (active),99% (active),97.3% (active),99% (active),98% (active),96% (active),100% (active),99% (active),97.8% (active),99% (active),98% (active),96.2% (active)
